# Compound activity deposited in PubChem by several laboratories.
# GDH-TPI counter = GDH-TPI coupling enzyme inhibitors, primary screen, artefact control for M. tuberculosis FBA inhibitor project, biochemical, absorbance, full deck; GDH-TPI coupled enzyme counterscreen, NADH absorbance; inhibition, % at 4.8 µM; actives 1.2% (n = 360,000); AID 588335, 2011; in the data active means inhibition above about 30%
# Mtb FBA inh = Mtb FBA enzyme inhibitors, primary screen, biochemical, fluorescence, strain H37Rv | Fructose-bisphosphate aldolase (Mycobacterium tuberculosis (strain ATCC 25618 / H37Rv)), … | purified M. tuberculosis FBA, fluorescence read-out | inhibition, % at 1 µM | actives 2.3% (n = 360,000) | AID 588726, 2011; in the data active means inhibition above about 27%
# Target sequence (P9WQA3 whole entry, looked up): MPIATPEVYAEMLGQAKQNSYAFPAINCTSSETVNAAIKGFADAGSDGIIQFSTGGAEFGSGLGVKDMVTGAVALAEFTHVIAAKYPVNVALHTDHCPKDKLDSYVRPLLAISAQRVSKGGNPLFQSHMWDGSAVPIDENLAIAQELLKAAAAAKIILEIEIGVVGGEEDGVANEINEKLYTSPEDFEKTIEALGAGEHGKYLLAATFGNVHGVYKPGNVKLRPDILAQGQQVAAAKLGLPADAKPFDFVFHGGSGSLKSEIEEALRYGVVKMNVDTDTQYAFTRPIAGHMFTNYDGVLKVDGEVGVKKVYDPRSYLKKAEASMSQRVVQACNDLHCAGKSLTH
# Anthrax LF inh2 = Bacillus anthracis LF protease inhibitors, primary screen, biochemical, multiplex microsphere, MLPCN library; Lethal factor (Bacillus anthracis), P15917; multiplex microsphere protease cleavage assay; inhibition, % at 10 µM; actives 0.12% (n = 360,000)
# Bead autofluor = counter-screen for toxin protease inhibitors: compound fluorescence; fluorescence intensity (no concentration beside the values); compound autofluorescence counterscreen, microsphere flow cytometry; hits give high values; actives 3.1% (n = 360,000); in the data active means fluorescence intensity above about 16000; inconclusive means no clear call, values can overlap the other calls
# BoNT A protease = BoNT/A light chain protease inhibitors, primary screen, biochemical, flow cytometry, MLPCN library; inhibition, % at 10 µM; actives 0.17% (n = 360,000); AID 588499, 2011; multiplex microsphere protease substrate cleavage
# BoNT-F LC inh = BoNT/F light chain protease inhibitors, primary screen, biochemical, flow cytometry, MLPCN library; inhibition, % at 10 µM; Multiplex microsphere protease cleavage assay; AID 588497, 2011; Botulinum neurotoxin type F light chain protease (Clostridium botulinum); actives 0.22% (n = 360,000); in the data active means inhibition above about 35%, passing the limit was not always enough; inconclusive means no clear call, values can overlap the other calls
# Hits are given with their value; i = inactive; ? = inconclusive; nt = no result shown. Sampled rows, rich in hits. Any-hit rate of the full collection: about 6.6%. Unless noted, no stated cut-off is given here; in the data, active means inhibition above about 30%; inconclusive means no clear call, values can overlap the other calls; inactive means below that.
SMILES,GDH-TPI counter,Mtb FBA inh,Anthrax LF inh2,Bead autofluor,BoNT A protease,BoNT-F LC inh
CCOC(=O)c1[nH]nc(C(=O)c2ccc(Br)cc2)c1O,i,i,i,18245,i,i
Cc1ccc(SCC(=O)NCCN2C(=O)CSC2=O)cc1C,i,i,i,23097,i,i
Cc1c(NC(=O)c2cccc(-c3cc4ccccc4oc3=O)c2)cccc1-c1nc2ncccc2o1,i,i,i,i,i,i
CCOC(=O)C1CCN(C(=O)c2cccc(Cl)c2)CC1,i,i,i,i,i,i
O=C(Cc1ccccc1)Nc1cc([N+](=O)[O-])ccc1N1CCOCC1,i,i,i,i,i,i
COc1ccccc1OC(C)C(=O)Nc1nc(-c2ccc(S(=O)(=O)N3CCOCC3)cc2)cs1 (stereo unspecified),i,i,i,23958,?,i
CC1(C)CC(=O)C(C=Nc2ccc(NC3=C(C#N)C(=O)CC(C)(C)C3)cc2)=C(O)C1,i,i,i,i,i,i
O=C(O)C1CCN(S(=O)(=O)c2ccc3[nH]ccc3c2)CC1,i,i,i,i,i,i
CN(C)/C(CN1CCN(C=O)CC1)=C1\N=C(c2ccccc2)OC1=O,35.5,i,i,23334,i,i
CCC(NC(=O)NCc1ccc2c(c1)OCO2)(C(F)(F)F)C(F)(F)F,i,i,i,16887,?,i
C=CCNc1nc(-c2ccc(OC)cc2OC)cs1,i,i,i,21095,?,i
COc1ccc(NC(=O)COC(=O)CCCc2c[nH]c3ccccc23)cc1OC,i,i,i,i,i,i
CCCc1cc(=O)[nH]c(Nc2ccc(N3CCCCC3)cc2)n1,i,i,i,20834,i,i
Cc1nnc(SCCOC(N)=O)n1C,i,i,i,20927,i,i
Cc1cccc(Nc2nc(N)c([N+](=O)[O-])c(N3CCN(C)CC3)n2)c1,33.3,i,i,i,i,i
CCC12CCCN3CCC4(C(=C(C(=O)OC)C1)Nc1ccccc14)C32 (stereo unspecified),32.8,i,i,i,i,i
COC(=O)c1ccc(CN2CCCC(CO)(Cc3ccc(F)cc3F)C2)cc1 (stereo unspecified),i,i,i,i,i,i
CCCCCOC(=O)CCN1C(=O)/C(=C2\SC(=S)N(CCC(=O)OCCCCC)C2=O)SC1=S,i,i,i,i,40,i
CN(C(=O)CN1C(=O)S/C(=C\c2ccccc2)C1=O)C1CCS(=O)(=O)C1 (stereo unspecified),45,i,i,i,i,i
COc1ccc(OCC(=O)N/N=C(\C)CC(=O)Nc2cccc([N+](=O)[O-])c2)cc1,i,i,i,i,i,i
COc1cccc2sc(Nc3nc4ccc(NC(C)=O)cc4s3)nc12,i,89,i,i,i,i
CC(=NNC(=S)N1CC2CCC(CC2)C1)c1cnccn1,i,i,54,i,40,59
CCN(C(=O)CCN1C(=O)S/C(=C\c2ccccc2)C1=O)C1CCS(=O)(=O)C1 (stereo unspecified),43,i,i,i,i,i
CCNC(=O)C1CCCN(C(=O)c2ccc(C#N)cc2)CC1 (stereo unspecified),i,i,i,i,i,i
O=C(CCN1C(=O)/C(=C/c2cccc(Br)c2)SC1=S)NNC(=O)c1cccnc1,i,i,i,16764,i,i
SMILES,GDH-TPI counter,Mtb FBA inh,Anthrax LF inh2,Bead autofluor,BoNT A protease,BoNT-F LC inh
COc1ccc2oc(C(=O)NCc3ccccc3CN3CCCC3)c(C)c2c1,i,i,i,i,i,i
O=S(=O)(/C=C/c1ccccc1)NC1CCCCCC1,i,i,i,i,i,i
CO/N=C/C(C#N)=C/c1cc(C(=O)c2ccccc2)cn1C,i,i,i,i,i,i
O=C(N/N=C/c1cccnc1)c1ccco1,i,i,?,i,i,i
COc1ccccc1C1Nc2ccccc2NC2=C1C(=O)CC(C)(C)C2 (stereo unspecified),i,i,i,i,i,37
O=C(c1ccc(S(=O)(=O)NCC2CCCO2)cc1)N1CCN(c2cccc(Cl)c2)CC1 (stereo unspecified),i,i,i,i,i,i
